Screening data: PubChem BioAssay, National Center for Advancing Translational Sciences (NCATS)
AmpC detergent: qHTS Inhibitors of AmpC Beta-Lactamase (assay with detergent). AmpC hydrolysis of nitrocefin, absorbance 480 nm, 0.01% Triton. Potency, µM (series often up to 114 µM), for inactives: at the top dose activity change, negative = inhibition, hits mostly inhibitors. 370,000 tested, 0.041% active. AID 485294, 2010;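 note: potency is the fitted concentration of half-maximal effect; 0% = no-compound wells and -100% = no-enzyme wells; nearly all actives have a fitted effect of over 25% in size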
Target sequence (P00811 whole entry, looked up): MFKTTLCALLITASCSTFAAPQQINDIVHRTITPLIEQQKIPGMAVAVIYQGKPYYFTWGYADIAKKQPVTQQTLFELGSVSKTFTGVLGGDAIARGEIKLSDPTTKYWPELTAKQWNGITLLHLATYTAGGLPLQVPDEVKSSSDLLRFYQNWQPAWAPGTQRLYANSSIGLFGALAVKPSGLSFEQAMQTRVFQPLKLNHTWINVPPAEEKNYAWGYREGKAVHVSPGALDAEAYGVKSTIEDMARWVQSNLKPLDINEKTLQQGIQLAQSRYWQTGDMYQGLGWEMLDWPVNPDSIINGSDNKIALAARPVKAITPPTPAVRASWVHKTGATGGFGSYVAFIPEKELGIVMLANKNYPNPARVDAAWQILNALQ
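20 mM phosphate pH 7.0 + 0.01% (detergent screen) or 0.0001% Triton X-100; 5.3 nM AmpC reagent; cpd preinc 15 min RT; nitrocefin (800 uM stock) to start; A480 q20 s × 4 min; Activity was normalised to no-enzyme and no-compound control wells.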
FMDV antiviral: High Throughput Screening for Foot and Mouth Disease Virus Antivirals; FMDV antiviral cell-based qHTS; Potency, µM (top dose mostly 57.9 µM), for inactives: at the highest dose activity change, negative = inhibition, actives largely listed as inhibitors; 410,000 tested, 1.2% active; calls by dose curve; tested in HEK293T cells; note: read-out not given here; potency is the fitted concentration of half-maximal effect; nearly all actives have a fitted effect of over 45% in size
HCMV inh: qHTS Assay for inhibitors of the human cytomegalovirus (HCMV); activity change, negative = inhibition, % at 57.5 µM; HFF cells, HCMV-luciferase reporter, 72 h; stronger effect = lower value; 410,000 tested, 4.5% active; AID 1259415, 2018; in the data active = activity change below about -60%; inconclusive = no clear call, values can overlap the other calls; inactive = above about -39%
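Steps: HFFs plated, 16 h 37C; compounds added; HCMV-luciferase added to MOI 1 PFU/cell; 72 h 37C; OneGlo reagent, 5 min room temperature; luminescence read, normalized to controls.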
HCV inh: qHTS Assay for Inhibitors of Hepatitis C Virus (HCV); Huh7.5.1 HCVcc-Cre infection, luciferase reporter, 44 h; Potency, µM (series often up to 41.8 µM), for inactives: at the highest dose activity change, negative = inhibition, usual class: inhibitors; 340,000 tested, 3.4% active; AID 651820, 2012; note: potency is the fitted concentration of half-maximal effect
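Seed cells (1,000/well) for 4 h; treat with compound and infect with HCVcc-Cre, moi about 0.5. Incubate 44 h, then detect luciferase activity.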
AmpC no deterg: qHTS Inhibitors of AmpC Beta-Lactamase (assay without detergent). AmpC nitrocefin hydrolysis, absorbance 480 nm, 0.0001% Triton. Potency, µM (top dose mostly 57.1 µM), without a hit: top-dose activity change, negative = inhibition, most hits filed as inhibitors. 330,000 tested, 0.52% active;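 note: potency is the fitted concentration of half-maximal effect; plate controls were no compound for no effect and no enzyme for full effect; nearly all actives have a fitted effect of over 20% in size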
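AmpC (5.3 nM in the dispensed reagent) in 20 mM phosphate pH 7.0 with 0.01% (detergent screen) or 0.0001% Triton X-100 was preincubated with compounds for 15 min at room temperature. Nitrocefin was then added from an 800 uM solution, and hydrolysis was followed at 480 nm.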
The depositor's hits bear a star; ? = inconclusive; . = no result given; [ ] = dose if it differs, or a comment. An excerpt weighted towards active compounds, which were near 7.3% of everything screened. Unless noted, calls come from the whole dose curve; as a rule, active = well fitted curve in the direction sought with a large enough effect; inconclusive = small, poorly fitted or top-dose-only effect, or another doubt; inactive = no such curve, though single readings can be large; an effect the other way counts as inactive or inconclusive. Unless noted, % is set by controls: 0 for no effect and ±100 for the full control effect.

SMILES | AmpC detergent | FMDV antiviral | HCMV inh | HCV inh | AmpC no deterg
Cc1cc(/C=C(\C#N)C(=O)Nc2ccc(F)cc2)c(C)n1-c1ccc(N2CCOCC2)c([N+](=O)[O-])c1 | ? | ? | -79* | ? | -19%
Cc1cccc(-n2c(Cc3ccccc3)nnc2SCc2ccc([N+](=O)[O-])cc2)c1 | -8% | -25% | -70* | ? | 82%
O=C(COC(=O)CNC(=O)c1ccco1)NCCN1C(=O)CSC1=O | -13% | 8% | -62* | -4% | -15%
CCCCn1c(C)cc2c(c1=O)[C@H]1O[C@](CCCCN3C(=O)c4ccccc4C3=O)(Cc3ccccc31)O2 | -5%[22.9 µM] | . | . | . | -34%[11.4 µM]
CCOC(=O)C1CCCN(C(=O)Cc2ccc(OC)c(OC)c2)CC1 (centres undefined) | . | -7% | -13 | . | .
CCn1nc(C)c(NC(=O)/C=C/c2ccc(OC)c(COc3ccc(Cl)cc3Br)c2)c1C | 4% | 0% | -64* | ? | -11%
COc1ccccc1N1CCN(CCCn2c(=S)[nH]c3ccccc3c2=O)CC1 | -2% | -7% | ? | -23% | -36%
CC1CN(c2ccc(Cl)nn2)CC(C)O1 (centres undefined) | 2% | 1% | -9 | -5% | -8%
CC12CCC(=O)N1C(C(=O)Nc1cccc(S(=O)(=O)N3CCCCC3)c1)CS2 (centres undefined) | -6% | -16% | -22 | ? | -18%
Cc1ccc(S(=O)(=O)Nc2cccc3ncccc23)s1 | 4% | 28µM* | . | ? | -18%
C=CCC[C@H](Cc1ccc(F)cc1)C(=O)OC[C@@H](NC(=O)[C@@H](CC=C)CC(=O)N[C@@H](CO)Cc1ccccc1)C(C)(C)C | . | -1% | 61 | 22µM* | 74%
COC(=O)c1ccc(N)c2c(N)ccc(C(=O)OC)c12 | . | . | -8 | . | .
COc1ccc2ccc(=O)oc2c1CC(O)C(C)(C)O (centres undefined) | -2% | -16% | 17 | 10% | -31%
CCOC(=O)c1ccc(NC(=S)N2CCSC2c2ccc(Br)cc2)cc1 (centres undefined) | -12% | 2% | -61* | ? | -53%
Cc1ccc2c(c1)N(C(=O)CCC(=O)NCCN1CCOCC1)CC(C)O2 (centres undefined) | -11% | -23% | 19 | 10% | -10%
COc1ccccc1NC(=O)Nc1nc(CC(=O)Nc2ccc(OC)c(OC)c2)cs1 | ? | -8% | -22 | ? | -21%
Cc1cc(C)nc(N(C#N)Cc2ccc(Cl)cc2)n1 | 9% | 7% | -62* | 5% | -1%
CC(C)(C)C(=O)NC(NC(=S)Nc1sc2c(c1C#N)CCCC2)C(Cl)(Cl)Cl (centres undefined) | -7% | -23% | 75 | ? | 1.1µM*
c1ccc2c(c1)C1=NCCN1c1ccccc1-2 | . | -18% | -103* | . | .
Nc1nc(N2CCCCC2)nc(N(c2ccccc2)c2ccccc2)n1 | ? | -24% | -24 | 3% | 0.63µM*
O=C(Nc1cc(Cl)cc(Cl)c1)c1cccc(OC(F)F)c1 | -12% | 40µM* | -75* | ? | -42%
CCOC(=O)c1cccn1C1C(=O)N(Cc2ccc(Cl)nc2)c2ccc(Cl)cc21 (centres undefined) | . | . | -27 | . | .
Cc1ncc(CO)c2cc(S(=O)(=O)c3ccc(F)cc3)c(=O)oc12 | -8% | -11% | -10 | -4% | -29%
Cc1cc(C)nc(SCC(=O)NC2=NN=C(c3ccc(Br)cc3)CS2)n1 | 4% | ? | -92* | ? | -32%
FC(F)Oc1ccc(-c2c[n+]3c(n2-c2ccccc2)CCCCC3)cc1 | 0% | -22% | ? | 5% | -5%
SMILES | AmpC detergent | FMDV antiviral | HCMV inh | HCV inh | AmpC no deterg
Cc1cc(C)cc(N(C(=O)c2csnn2)C(C(=O)NC2CCCC2)c2cccnc2)c1 (centres undefined) | -10% | 5% | -17 | 5% | 7%
C[C@H](NC(=O)[C@@H]1CCCN1C(=O)[C@@H]1CCCN1C(=O)c1ccc(Cl)cc1)c1ccccc1 | . | -17% | 9 | . | .
COc1ccc(NC(=O)CCn2c(=S)[nH]c3ccccc3c2=O)cc1 | 3% | -6% | -61* | -9% | -4%
CCOC(=O)c1c(Nc2cccc(O)c2)nnc(-c2ccccc2)c1-c1ccccc1 | 4% | -9% | -26 | . | .
c1ccc2c(c1)ccc1ccccc12 | . | 2% | ? | 2% | -22%
CCc1cnc2c(c1SCC(=O)Nc1ccc(Cl)cc1)c(=O)n(C)c(=O)n2C | 1% | -5% | -9 | . | .
Cc1ccc(S(=O)(=O)N2CCOC23CCN(S(=O)(=O)c2c(C)cc(C)cc2C)CC3)cc1 | -1% | -1% | -98* | ? | -4%
COc1ccc(C(C)(C)C)cc1NC(=O)CCN1C(=O)NC(C)(C)C1=O | . | -13% | 0 | -3% | 24%
Nc1ncnc(NCc2ccccc2)c1[N+](=O)[O-] | -14% | 9% | -70* | 12% | -14%
CCOC(=O)c1nn(-c2ccc(Cl)cc2)c(C)cc1=O | -3% | -10% | -73* | 10% | -2%
CCc1ccc(NC(=O)C(C)OC(=O)c2ccc(NS(=O)(=O)c3ccc(C)c([N+](=O)[O-])c3)cc2)cc1 (centres undefined) | -17% | -17% | 62 | 11µM* | -45%
CCc1nnc2c(N3CCN(c4cccc(C(F)(F)F)c4)CC3)nc3ccccc3n12 | -2% | ? | 0 | . | .
CCC(C)Nc1nc(N)c([N+](=O)[O-])c(Nc2ccccc2OC)n1 (centres undefined) | 9% | ? | ? | 13µM* | -16%
Cc1ccc(C(C(=O)NC2CCCCC2)N(CC2CCCO2)C(=O)CCCC(=O)Nc2ccccn2)cc1 (centres undefined) | 4% | 4% | -71* | -13% | 98%
N#Cc1nc(-c2cccc3ccccc23)oc1NCCN1CCCCC1 | 0% | 5% | 89 | 11µM* | 22%
CCO[C@@H]1OC(C(=O)NCc2nc3ccccc3[nH]2)=C[C@H](C(C)(C)C)[C@H]1CCCO | . | -29% | -80* | -9% | .
O=C(CCc1ccc(S(=O)(=O)NCCc2ccccc2)cc1)N1CCN(Cc2ccc3c(c2)OCO3)CC1 | ? | . | -89* | . | 92%
CCOc1ccc(/C=N/NC(=O)Cc2cccs2)cc1 | 0% | 70% | 31 | 3% | -24%
C[C@@H]1CN([C@H](C)CO)C(=O)c2cc(NC(=O)Nc3ccc(F)cc3)ccc2O[C@@H](C)CCCCO[C@@H]1CN(C)C(=O)CCCN(C)C | . | . | -27 | . | .
COC(=O)[C@]12CCCCC=C1N(Cc1ccccc1)C(=O)[C@H](CC(=O)N1CCOCC1)C2 | . | 0% | -9 | . | .
COc1ccc(N(C)S(=O)(=O)c2cccc(C(=O)OCC(=O)NCc3ccccc3OC)c2)cc1 | -1% | -29% | 8 | -3% | -10%
COCCn1nnnc1C(c1cccc(OC)c1OC)N1CCN(C(=O)c2ccco2)CC1 (centres undefined) | 1% | 25% | 4 | 24% | 16%
